Here are results for 15 molecules from PubChem BioAssay (NCATS).

The structures appear in SMILES notation. Records with an inconclusive call do not appear. Active and inactive are the calls of the source. Unless noted, calls follow the shape of the dose curve; as a rule, active = well fitted curve in the direction sought with a large enough effect; inconclusive = small, poorly fitted or top-dose-only effect, or another doubt; inactive = no such curve, though single readings can be large; an effect the other way counts as inactive or inconclusive.

Assay [1] in a line: Inducers of the Endoplasmic Reticulum Stress Response (ERSR) in human glioma: Validation (AID 504836). In short, it runs like this: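 ERSR induction read as luciferase luminescence (Bright-Glo, 10 min at room temperature) in stably transfected human U87-MG glioma cells exposed to compounds for 16 h, using GRP78 as sensor.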
The nature of assay [2]: qHTS for Inhibitors of the Functional Ribonucleoprotein Complex (vRNP) of Lassa (LASV) Arenavirus: LASV Primary Screen - GLuc reporter signal (AID 1347082; calls by dose curve; tested in HEK293 reporter line; also: series mostly up to about 57 µM; nearly all actives have a fitted effect of over 60% in size). (qHTS replaces the single test concentration by a dilution series.)
The nature of assay [3]: qHTS for Inhibitors of the Functional Ribonucleoprotein Complex (vRNP) of Lassa (LASV) Arenavirus: Viability assay - alamar blue signal for LASV Primary Screen (AID 1347083; calls by dose curve; tested in HEK293 reporter line; also: series mostly up to about 57 µM; nearly all actives have a fitted effect of over 80% in size).
Assay [4] can be described thus: qHTS for Inhibitors of the Functional Ribonucleoprotein Complex (vRNP) of Lymphocytic Choriomeningitis Arenaviruses (LCMV): Viability assay - alamar blue signal for LCMV Primary Screen (AID 1347085; calls by dose curve; tested in HEK293 reporter line; also: series mostly up to about 57 µM; nearly all actives have a fitted effect of over 80% in size).
The target in assay [5] is Nucleoprotein (Lymphocytic choriomeningitis virus (strain Armstrong)) (UniProt P09992). Briefly: qHTS for Inhibitors of the Functional Ribonucleoprotein Complex (vRNP) of Lymphocytic Choriomeningitis Arenaviruses (LCMV): LCMV Primary Screen - GLuc reporter signal (AID 1347086; calls by dose curve; also: series mostly up to about 57 µM; nearly all actives have a fitted effect of over 70% in size).
Assay [6] has as its target Flap endonuclease 1 (Homo sapiens) (UniProt P39748). Briefly: qHTS Validation Assay for the Inhibitors of Human Flap endonuclease 1 (FEN1) (AID 488816). In short, it runs like this:
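Readings taken at 0 and 15 min after starting the reaction with 50 nM (final) substrate supplied the signal. Compounds had first sat with 10 nM FEN1 reagent for 15 min at room temperature. Values come from Hill-equation concentration-response fits.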

Assay [7] deals with Arylsulfatase A (Homo sapiens) (UniProt P15289). Briefly: qHTS screen for enhancers of Arylsulfatase A (ASA1): LOPAC Validation Assay (AID 720538). Also: potency is read from the fitted curve at half-maximal effect. In short, it runs like this: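 First, ASA-I179S fibroblasts from an MLD patient adhered for 6 hrs. Next, compounds were added for 48h. Then pNCS substrate (0.5mM final) with lysis buffer reacted 14h at room temperature before NaOH stop and fluorescence measurement.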

In assay [8] the target is M-phase phosphoprotein 8 (Homo sapiens) (UniProt Q99549). Put plainly: qHTS Validation Assay for Inhibitors for MPP8 Chromodomain Interactions with Methylated Histone Tails (AID 488949).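 Also: AlphaScreen signal from MPP8 chromodomain bound to biotinylated H3K9me3 peptide; top concentration of the series differs between compounds; nearly all actives have a fitted effect of over 55% in size.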 In short, it runs like this:
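Disruption of the preformed MPP8–trimethyl-H3K9 peptide complex (both 50 nM, 30 min, RT) is measured after 30 min compound exposure, using AlphaScreen proximity beads; aurintricarboxylic acid titration serves as plate control.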

Assay [9] concerns the target Ubiquitin carboxyl-terminal hydrolase 2 (Homo sapiens) (UniProt O75604). Briefly: qHTS Validation Assay for Inhibitors of Ubiquitin-specific Protease USP2a Using CHOP2 as the Reporter (AID 463106). Also: potency is read from the fitted curve at half-maximal effect. In short, it runs like this:
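10nM USP2 core + cpd, 30min RT; add 25nM Ub-CHOP2/25nM substrate; 60min RT; FI 485/531nm. Buffer Tris pH 8.0, CaCl2, BME, CHAPS. Norm. to NEM = 100% inhibition; time-zero read flags fluorescent artifacts.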

Assay [10] concerns the target DNA polymerase III PolC-type (Bacillus subtilis (strain 168)) (UniProt P13267). Briefly: qHTS Validation Assay for the Inhibitors of DNA Replication in Gram-Positive Bacteria (AID 485295). Also: potency is read from the fitted curve at half-maximal effect. In short, it runs like this: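 Primed replication of single-stranded M13Gori by a four-protein B. subtilis holoenzyme is measured at room temperature. Double-stranded product is quantified by PicoGreen fluorescence after an EDTA stop; inhibition is scaled between DMSO and EDTA controls.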

The target of assay [11] is Ubiquitin carboxyl-terminal hydrolase 1 (Homo sapiens) (UniProt O94782). Briefly: Inhibitors of USP1/UAF1: Pilot qHTS (AID 504865). Also: potency is read from the fitted curve at half-maximal effect; nearly all actives have a fitted effect of over 35% in size. In short, it runs like this: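 Kinetic fluorescence assay: 1nM USP1/UAF1, 15 min compound preincubation, then 150nM Ub-Rho; 480/540 nm.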
Assay [12] in a line: HTS Assay for Allosteric Antagonists of the Human D2 Dopamine Receptor: Hit Validation in HTRF (AID 624455).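 Also: stable D1 dopamine receptor cell line scored for blocking the D1 response.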 Put shortly:
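First, antagonism was screened by calcium flux in a force-coupled, inducible Hek293 Trex D2 line challenged with EC80 dopamine. Hits then went into an HTRF assay in cells stably expressing D1, testing inhibition of the D1 response.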
Background: In TR-FRET formats the signal depends on donor and acceptor labels being close together.

The target in assay [13] is Alpha-galactosidase (Coffea arabica) (UniProt Q42656). Put plainly: Counterscreen for Glucocerebrosidase Inhibitors: qHTS Assay for Coffee Bean alpha-Galactosidase at pH 5.9 (AID 998). In short, it runs like this:
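Compounds were titrated from 0.7 nM to 77 uM against green coffee bean alpha-galactosidase (2 nM) using 80 uM fluorogenic 4-methylumbelliferyl substrate. After 20 min at room temperature, reactions were stopped at pH 10 and read by fluorescence.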

Assay [14] in a line: Validation screen for inhibitors of Lassa infection (AID 463096; calls by dose curve).
In assay [15] the target is Alpha-galactosidase (Coffea arabica) (UniProt Q42656). Briefly: Counterscreen for Glucocerebrosidase Inhibitors: qHTS Assay for Coffee Bean alpha-Galactosidase at pH 4.5 (AID 957). Also: series mostly up to about 77 µM. In short, it runs like this:
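Coffee bean alpha-galactosidase 2 nM, substrate 4-MU-alpha-Gal 80 uM, pH 4.5 citrate/Tween-20, 20 min RT. Cpd titration 0.7 nM–77 uM. Stop pH 10, fluorescence 365/440 nm; Hill-equation AC50.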
For orientation: A counterscreen serves to expose hits that act by an unwanted route or on another target.

Alpha-galactosidase (Coffea arabica), sequence (Q42656 whole entry, looked up): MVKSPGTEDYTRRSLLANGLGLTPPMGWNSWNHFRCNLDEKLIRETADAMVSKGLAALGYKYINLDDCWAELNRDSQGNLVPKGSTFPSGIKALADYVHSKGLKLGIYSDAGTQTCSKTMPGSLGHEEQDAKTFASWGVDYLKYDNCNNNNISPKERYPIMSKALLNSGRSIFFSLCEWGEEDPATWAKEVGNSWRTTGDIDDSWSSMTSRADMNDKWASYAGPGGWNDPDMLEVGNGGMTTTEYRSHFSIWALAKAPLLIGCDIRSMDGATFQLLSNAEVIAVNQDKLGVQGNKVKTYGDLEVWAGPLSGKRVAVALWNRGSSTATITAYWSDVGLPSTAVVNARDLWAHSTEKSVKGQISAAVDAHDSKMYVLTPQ
Arylsulfatase A (Homo sapiens), sequence (P15289 whole entry, looked up): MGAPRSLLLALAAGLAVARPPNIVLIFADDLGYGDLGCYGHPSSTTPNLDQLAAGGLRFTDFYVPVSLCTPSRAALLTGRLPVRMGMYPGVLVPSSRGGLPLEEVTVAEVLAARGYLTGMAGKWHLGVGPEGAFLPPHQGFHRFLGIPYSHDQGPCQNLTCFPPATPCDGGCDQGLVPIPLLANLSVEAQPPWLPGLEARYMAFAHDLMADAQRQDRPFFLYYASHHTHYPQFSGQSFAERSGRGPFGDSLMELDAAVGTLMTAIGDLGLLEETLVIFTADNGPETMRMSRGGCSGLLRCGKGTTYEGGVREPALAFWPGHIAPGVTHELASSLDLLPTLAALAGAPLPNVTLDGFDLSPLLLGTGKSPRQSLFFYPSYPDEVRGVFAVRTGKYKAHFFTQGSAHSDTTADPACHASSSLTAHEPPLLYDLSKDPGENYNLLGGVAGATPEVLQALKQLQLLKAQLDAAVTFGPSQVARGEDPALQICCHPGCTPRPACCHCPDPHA
Nucleoprotein (Lymphocytic choriomeningitis virus (strain Armstrong)), sequence (P09992 whole entry, looked up): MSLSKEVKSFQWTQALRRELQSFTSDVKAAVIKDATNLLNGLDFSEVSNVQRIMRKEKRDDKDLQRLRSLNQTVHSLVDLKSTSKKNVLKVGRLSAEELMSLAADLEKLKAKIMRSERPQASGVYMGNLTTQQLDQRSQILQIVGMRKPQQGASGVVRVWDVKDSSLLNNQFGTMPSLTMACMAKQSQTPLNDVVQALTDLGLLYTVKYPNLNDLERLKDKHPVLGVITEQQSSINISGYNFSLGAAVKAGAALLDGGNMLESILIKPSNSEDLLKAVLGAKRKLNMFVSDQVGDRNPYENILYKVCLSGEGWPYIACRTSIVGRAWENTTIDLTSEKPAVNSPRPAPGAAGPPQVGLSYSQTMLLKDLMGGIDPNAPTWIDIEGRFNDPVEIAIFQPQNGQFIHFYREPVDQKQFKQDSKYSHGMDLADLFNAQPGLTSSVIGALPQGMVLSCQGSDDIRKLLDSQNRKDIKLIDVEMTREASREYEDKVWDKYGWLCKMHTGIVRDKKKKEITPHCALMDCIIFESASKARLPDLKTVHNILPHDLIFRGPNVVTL
Ubiquitin carboxyl-terminal hydrolase 2 (Homo sapiens), sequence (O75604 whole entry, looked up): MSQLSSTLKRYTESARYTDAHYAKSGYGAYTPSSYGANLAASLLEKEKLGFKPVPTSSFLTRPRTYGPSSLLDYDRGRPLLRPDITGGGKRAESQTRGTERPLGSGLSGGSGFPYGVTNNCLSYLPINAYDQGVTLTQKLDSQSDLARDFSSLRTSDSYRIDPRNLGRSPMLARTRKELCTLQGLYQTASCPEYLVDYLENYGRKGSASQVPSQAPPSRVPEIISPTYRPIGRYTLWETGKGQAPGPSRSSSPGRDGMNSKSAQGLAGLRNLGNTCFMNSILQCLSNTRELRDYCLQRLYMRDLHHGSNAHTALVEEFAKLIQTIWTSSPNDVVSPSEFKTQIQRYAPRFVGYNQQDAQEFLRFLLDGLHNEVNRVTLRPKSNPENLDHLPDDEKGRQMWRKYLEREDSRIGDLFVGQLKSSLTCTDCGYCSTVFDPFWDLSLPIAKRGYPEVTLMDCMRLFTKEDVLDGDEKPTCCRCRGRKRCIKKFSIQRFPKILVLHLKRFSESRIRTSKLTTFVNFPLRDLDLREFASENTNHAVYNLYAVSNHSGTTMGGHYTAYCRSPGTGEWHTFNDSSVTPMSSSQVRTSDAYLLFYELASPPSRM
Ubiquitin carboxyl-terminal hydrolase 1 (Homo sapiens), sequence (O94782 whole entry, looked up): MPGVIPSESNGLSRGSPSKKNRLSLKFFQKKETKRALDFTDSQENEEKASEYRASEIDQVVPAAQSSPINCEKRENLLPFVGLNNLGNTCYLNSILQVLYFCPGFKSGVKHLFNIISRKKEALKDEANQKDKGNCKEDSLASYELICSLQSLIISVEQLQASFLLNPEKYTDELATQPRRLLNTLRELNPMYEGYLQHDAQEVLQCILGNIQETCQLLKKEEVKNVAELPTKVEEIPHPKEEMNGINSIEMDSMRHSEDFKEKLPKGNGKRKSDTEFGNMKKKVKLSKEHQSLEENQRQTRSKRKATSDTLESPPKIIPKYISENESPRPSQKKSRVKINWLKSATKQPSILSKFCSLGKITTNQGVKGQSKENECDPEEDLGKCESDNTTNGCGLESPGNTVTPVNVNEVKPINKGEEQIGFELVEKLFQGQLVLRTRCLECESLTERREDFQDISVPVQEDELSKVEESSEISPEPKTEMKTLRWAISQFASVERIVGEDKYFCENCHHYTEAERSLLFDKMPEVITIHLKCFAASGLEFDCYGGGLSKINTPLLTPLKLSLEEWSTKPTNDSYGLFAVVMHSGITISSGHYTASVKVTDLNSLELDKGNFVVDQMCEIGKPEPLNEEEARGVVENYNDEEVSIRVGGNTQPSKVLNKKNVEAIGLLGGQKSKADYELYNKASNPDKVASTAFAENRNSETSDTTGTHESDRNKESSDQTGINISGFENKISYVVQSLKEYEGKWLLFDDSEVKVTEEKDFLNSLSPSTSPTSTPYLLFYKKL
M-phase phosphoprotein 8 (Homo sapiens), sequence (Q99549 whole entry, looked up): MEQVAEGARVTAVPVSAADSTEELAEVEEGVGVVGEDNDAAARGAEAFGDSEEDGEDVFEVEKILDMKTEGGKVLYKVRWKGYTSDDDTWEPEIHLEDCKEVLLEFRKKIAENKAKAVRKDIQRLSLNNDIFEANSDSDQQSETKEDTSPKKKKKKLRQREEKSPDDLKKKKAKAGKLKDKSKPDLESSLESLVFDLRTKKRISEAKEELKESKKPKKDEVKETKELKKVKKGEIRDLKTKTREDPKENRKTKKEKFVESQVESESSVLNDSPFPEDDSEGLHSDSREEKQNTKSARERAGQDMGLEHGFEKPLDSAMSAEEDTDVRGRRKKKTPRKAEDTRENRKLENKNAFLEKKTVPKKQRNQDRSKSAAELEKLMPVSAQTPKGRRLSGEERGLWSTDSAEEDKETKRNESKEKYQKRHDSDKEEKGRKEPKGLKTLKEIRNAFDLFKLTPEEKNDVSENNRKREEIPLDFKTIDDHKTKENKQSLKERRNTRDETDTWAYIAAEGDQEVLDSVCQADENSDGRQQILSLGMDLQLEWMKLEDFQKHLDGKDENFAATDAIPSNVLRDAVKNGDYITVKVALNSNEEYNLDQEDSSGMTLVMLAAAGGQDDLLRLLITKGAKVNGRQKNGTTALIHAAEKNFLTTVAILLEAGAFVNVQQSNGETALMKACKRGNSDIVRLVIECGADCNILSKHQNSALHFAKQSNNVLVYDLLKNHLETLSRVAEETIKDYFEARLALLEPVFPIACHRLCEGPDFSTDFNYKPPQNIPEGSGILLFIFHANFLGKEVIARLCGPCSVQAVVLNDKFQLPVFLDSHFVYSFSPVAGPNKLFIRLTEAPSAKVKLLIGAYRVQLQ
Flap endonuclease 1 (Homo sapiens), sequence (P39748 whole entry, looked up): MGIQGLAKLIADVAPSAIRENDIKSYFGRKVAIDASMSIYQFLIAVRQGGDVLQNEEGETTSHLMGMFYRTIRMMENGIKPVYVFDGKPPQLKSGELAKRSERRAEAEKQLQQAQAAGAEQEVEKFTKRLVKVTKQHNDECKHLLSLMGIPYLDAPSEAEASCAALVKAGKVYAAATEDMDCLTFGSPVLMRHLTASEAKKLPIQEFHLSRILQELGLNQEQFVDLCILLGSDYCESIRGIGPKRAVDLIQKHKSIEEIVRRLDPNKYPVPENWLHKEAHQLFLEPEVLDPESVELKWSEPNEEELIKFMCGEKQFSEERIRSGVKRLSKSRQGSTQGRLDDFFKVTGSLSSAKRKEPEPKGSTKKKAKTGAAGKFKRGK

In the case of `COc1cccc2c1[C@@H]1CN(CCCCn3c(=O)[nH]c4c(sc5ncc(-c6ccccc6)nc54)c3=O)C[C@@H]1CO2`, the molecule was classed as inactive in assay [1]. The Potency result in assay [2], in assay [3], in assay [4] and in assay [5] was “inactive” in each case.

On to `Nc1ncnc2c1nc(Sc1ccc(Cl)cc1)n2[C@H]1OC2COP(=O)(O)O[C@@H]2C1O` (some centres not stated), for which, in assay [1], the outcome was inactive. The Potency result in assay [2], in assay [3], in [4] and in [5] was “inactive” throughout.

Take `CC(=O)SC1CC2=CC(=O)CC[C@]2(C)C2CC[C@@]3(C)C(CC[C@@]34CCC(=O)O4)C12` (some centres not stated): the outcome in assay [1] was inactive. Besides, the Potency entry in assay [2], in [3], in assay [4] and in assay [5] was “inactive” in each case.

For `NC(=NCc1ccccc1)NC(=O)c1nc(Cl)c(N)nc1N`, the outcome in assay [1] was inactive. Moreover, the Potency result in [2], in assay [3], in assay [4] and in assay [5] was “inactive” in each case.

As to `Nc1nc(SCc2ccc([N+](=O)[O-])cc2)c2ncn([C@@H]3O[C@H](CO)[C@@H](O)[C@H]3O)c2n1`, the molecule was called inactive in assay [1]. Moreover, the Potency result in assay [2], in assay [3], in assay [4] and in assay [5] was “inactive” in each case.

On to `O=C(O)CC1CC(c2ccccc2)=NO1` (configuration not stated), for which the Potency entry in assay [6], in [7], in [2], in assay [3], in [4] and in [5] was “inactive” in each case. The outcome in assay [1] was inactive.

Regarding `C[C@]12C=CC(=O)C=C1CC[C@@H]1C2=CC[C@]2(C)[C@@H](C(=O)CN3CCN(c4cc(N5CCCC5)nc(N5CCCC5)n4)CC3)CC[C@@H]12`, the Potency result in assay [8], in assay [7], in assay [2], in [3], in [4] and in assay [5] was “inactive” each time.

Regarding `CSc1nc(N)c2ncn([C@@H]3O[C@H](COP(=O)(O)OP(=O)(O)O)C(O)[C@H]3O)c2n1` (some centres not stated), the call in assay [1] was inactive. Besides, the Potency entry in assay [2], in assay [3], in assay [4] and in assay [5] was “inactive” each time.

With `N.N.N.N.N.N.N.N.N.N.N.N.N.N.O.O.[Ru+4].[Ru+5].[Ru+5]`, the Potency in [9] is 14.7 µM (active); in [10] it was 16.8 µM (active); in [11], 44.7 µM (active); in assay [7], 12 µM (active). The molecule was called inactive in [1] and in assay [12]. The Potency result in assay [2], in [3], in assay [4] and in assay [5] was “inactive” each time.

Regarding `CC(C)(C)[C@]1(O)CCN2C[C@H]3c4ccccc4CCc4cccc(c43)[C@@H]2C1`, the molecule was called inactive in assay [1]. In addition, the Potency result in assay [2], in [3], in assay [4] and in assay [5] was “inactive” in each case.

Consider `CNC(=O)[C@H]1O[C@@H](n2cnc3c(NCc4cccc(I)c4)ncnc32)[C@H](O)[C@@H]1O`, for which the molecule was classed as inactive in assay [1]. The Potency entry in assay [2], in assay [3], in [4] and in assay [5] was “inactive” each time.

As to `OC[C@H]1O[C@H](n2cnc3c(N[C@H]4CCC[C@@H]4O)ncnc32)[C@H](O)[C@@H]1O`, in [1], the outcome was inactive. The Potency result in assay [2], in assay [3], in [4] and in [5] was “inactive” in each case.

With `C[C@H](O)C(=O)C1=Nc2c(nc(N)[nH]c2=O)NC1`, in assay [13], the outcome was inactive. Further, the Potency entry in assay [14], in [2], in [3], in assay [4] and in assay [5] was “inactive” throughout.

For the molecule `O=C(O)c1cc2cc(F)ccc2[nH]1`, the call in assay [15] and in assay [13] was inactive. The Potency result in [14], in assay [2], in assay [3], in assay [4] and in assay [5] was “inactive” throughout.

Consider `N#C/C(=C\c1ccc(O)c(O)c1)C(=O)c1ccc(O)c(O)c1`, for which the molecule was called inactive in [13]. For the same molecule, the Potency entry in [14], in [2], in assay [3], in assay [4] and in [5] was “inactive” throughout.
